Assay results published in PubChem BioAssay AID1159580 (chemical genetic matrix, 2015).
Several values for one entry are separate records, joined by “and”; a condition that tells them apart may be missing. Identical values can stand only once. About 2,000 (36%) of roughly 5,500 compounds were called active. Not shown: some 18% with an inconclusive outcome. Cut-off read from the data, not from the text of the source: active = normalized growth mostly below about 0.91 (no sharp cut-off); inconclusive = no clear call, values can overlap the other calls; inactive = mostly above about 0.92. The list shows a part of the results.

Experiment: chemical genetic growth profiling, strain panel (AID 1159580);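 note: tested at 20 µM; growth read once vehicle control cultures reached saturation at 30 °C; 1 = growth at the plate median or of vehicle wells; lower values mean less growth of the strain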
Details: S. cerevisiae deletion strains, growth OD

Measured: normalized growth

COC(=O)C1=C(C)NC(C)=C(C(=O)OCCN(C)Cc2ccccc2)C1c1cccc([N+](=O)[O-])c1 (stereo not given)
inactive: locus YAL013W, strain DEP1, stronger effect = lower value 1 | locus YAL021C, strain ccr4, stronger effect = lower value 0.98 | locus YAL026C, strain drs2, stronger effect = lower value 0.979 | locus YAL030W, strain snc1, stronger effect = lower value 1.01 | locus YAL040C, strain CLN3, stronger effect = lower value 1.02 | locus YBL061C, strain skt5, stronger effect = lower value 0.984 | locus YBR009C, strain hhf1, stronger effect = lower value 0.984 | locus YBR021W, strain FUR4, stronger effect = lower value 0.935 | locus YBR023C, strain chs3, stronger effect = lower value 0.989 | locus YBR171W, strain sec66, stronger effect = lower value 0.986 | locus YBR229C, strain ROT2, stronger effect = lower value 0.952 | locus YBR231C, strain swc5, stronger effect = lower value 0.978 | locus YBR279W, strain paf1, stronger effect = lower value 0.975 | locus YCL011C, strain gbp2, stronger effect = lower value 0.969 | locus YCL016C, strain dcc1, stronger effect = lower value 0.982 | locus YCL029C, strain bik1, stronger effect = lower value 0.981 | locus YCL061C, strain MRC1 (second series), stronger effect = lower value 0.972 | locus YCL069W, strain vba3, stronger effect = lower value 1 | locus YCR088W, strain abp1, stronger effect = lower value 0.984 | locus YDL005C, strain med2, stronger effect = lower value 0.986 | locus YDL035C, strain GPR1, stronger effect = lower value 0.983 | locus YDL040C, strain nat1, stronger effect = lower value 0.973 | locus YDL074C, strain BRE1, stronger effect = lower value 0.917 | locus YDL101C, strain DUN1, stronger effect = lower value 0.979 | locus YDL134C, strain PPH21, stronger effect = lower value 0.976 | locus YDL185W, strain tfp1, stronger effect = lower value 0.977 | locus YDL192W, strain arf1, stronger effect = lower value 0.992 | locus YDR001C, strain nth1, stronger effect = lower value 0.974 | locus YDR069C, strain doa4, stronger effect = lower value 0.977 | locus YDR101C, strain arx1, stronger effect = lower value 0.986 | locus YDR137W, strain rgp1, stronger effect = lower value 1.02 | locus YDR150W, strain NUM1, stronger effect = lower value 0.977 and 0.972 | locus YDR159W, strain sac3, stronger effect = lower value 0.93 | locus YDR162C, strain NBP2, stronger effect = lower value 1 | locus YDR195W, strain ref2 0.96 | locus YDR297W, strain sur2, stronger effect = lower value 0.972 | locus YDR318W, strain mcm21, stronger effect = lower value 0.944 | locus YDR334W, strain swr1, stronger effect = lower value 0.925 | locus YDR335W, strain msn5, stronger effect = lower value 0.986 | locus YDR363W, strain ESC2, stronger effect = lower value 1.03 | locus YDR388W, stronger effect = lower value 0.993 | locus YDR392W, strain spt3, stronger effect = lower value 0.968 | locus YDR502C, strain sam2, stronger effect = lower value 0.981 | locus YEL003W, strain gim4, stronger effect = lower value 0.996 | locus YEL037C, strain rad23, stronger effect = lower value 0.981 | locus YEL061C, strain CIN8 (second series), stronger effect = lower value 0.99 | locus YEL061C, strain CIN8, stronger effect = lower value 0.994 | locus YER002W, strain NOP16, stronger effect = lower value 1.01 | locus YER015W, strain faa2, stronger effect = lower value 0.988 | locus YER016W, strain bim1, stronger effect = lower value 0.983 | locus YER110C, stronger effect = lower value 0.976 | locus YER111C, strain swi4, stronger effect = lower value 0.989 | locus YER155C, strain BEM2 (second series), stronger effect = lower value 0.968 | locus YER155C, strain BEM2, stronger effect = lower value 0.99 | locus YER167W, strain BCK2, stronger effect = lower value 0.994 | locus YFR010W, strain ubp6, stronger effect = lower value 0.978 | locus YGL078C, strain dbp3, stronger effect = lower value 0.979 | locus YGL086W, strain mad1, stronger effect = lower value 0.986 | locus YGL167C, strain pmr1, stronger effect = lower value 1.05 | locus YGL173C, strain kem1, stronger effect = lower value 0.982 | locus YGL227W, strain vid30, stronger effect = lower value 0.989 | locus YGL240W, strain doc1, stronger effect = lower value 0.97 | locus YGL248W, strain PDE1, stronger effect = lower value 0.991 | locus YGL253W, strain hxk2, stronger effect = lower value 0.988 | locus YGR078C, strain PAC10, stronger effect = lower value 0.955 | locus YGR135W, strain pre9, stronger effect = lower value 0.972 | locus YGR229C, strain SMI1, stronger effect = lower value 0.982 | locus YGR252W, strain gcn5, stronger effect = lower value 0.902 | locus YHR013C, strain ard1, stronger effect = lower value 0.978 | locus YHR027C, strain rpn1, stronger effect = lower value 0.983 | locus YHR030C, strain SLT2, stronger effect = lower value 0.987 and 0.976 | locus YHR079C, strain IRE1 (second series), stronger effect = lower value 0.982 | locus YHR079C, strain IRE1, stronger effect = lower value 0.949 | locus YHR094C, strain hxt1, stronger effect = lower value 0.988 | locus YHR129C, strain ARP1, stronger effect = lower value 0.994 | locus YHR142W, strain chs7, stronger effect = lower value 1.02 | locus YHR200W, strain rpn10, stronger effect = lower value 0.989 | locus YIL066C, strain RNR3, stronger effect = lower value 0.973 | locus YIL073C, strain SPO22, stronger effect = lower value 1.12 | locus YIL125W, strain kgd1, stronger effect = lower value 0.99 | locus YIR030C, strain dcg1, stronger effect = lower value 0.979 | locus YJL092W, strain hpr5, stronger effect = lower value 0.996 | locus YJL095W, strain BCK1 (second series), stronger effect = lower value 0.983 | locus YJL095W, strain BCK1, stronger effect = lower value 0.988 and 0.979 | locus YJL115W, strain asf1, stronger effect = lower value 0.989 | locus YJL129C, strain trk1, stronger effect = lower value 0.959 | locus YJL134W, strain LCB3, stronger effect = lower value 0.987 | locus YJL154C, strain vps35, stronger effect = lower value 0.971 | locus YJL164C, strain tpk1, stronger effect = lower value 0.998 | locus YJL166W, strain qcr8, stronger effect = lower value 0.993 | locus YJL168C, strain set2, stronger effect = lower value 1 | locus YJL187C, strain SWE1 (second series), stronger effect = lower value 0.973 | locus YJL187C, strain SWE1, stronger effect = lower value 0.993 | locus YJR043C, strain POL32, stronger effect = lower value 0.997 | locus YJR066W, strain TOR1, stronger effect = lower value 0.917
